# Data from PubChem BioAssay AID431 (Sanford-Burnham Center for Chemical Genomics, 2006).
# Hit rate of the full screen: of about 63,000 compounds, about 1,100 (1.7%) were called active. Only a selection was taken, and actives are over-represented in it overall. Measured potencies and affinities stand elsewhere. A number with no mark means an inactive call.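 How the source made its calls: active means compounds whose percent cytotoxicity in the single-dose primary screen, scaled between solvent and toxic-drug controls, exceeds 50; inactive means the rest.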
# Assay: viability loss of HPDE-C7K cells – cell-based, fluorescence, HTS, primary screen (AID 431);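 further: 0% = DMSO solvent wells and 100% = doxorubicin-treated wells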
# Settings: HPDE-C7K KRASV12 cells, Alamar Blue viability, 48 h; at 10 µM; hits give high values
row,SMILES,cytotoxicity
1,COc1nc(Nc2cccc(C(F)(F)F)c2)nc(OC)n1,4.6%
2,c1ccc(-n2c(-c3ccco3)nnc2N2CCOCC2)cc1,-4.7%
3,COc1cc(-c2nnc3n2N=C(c2ccccc2)CS3)cc(OC)c1OC,63.5% (active)
4,O=CN1Cc2[nH]c3ccccc3c2N(c2ccc(Cl)cc2)C1=O,-0.4%
5,COc1cc(OC)cc(-c2nnc(SCC(=O)N3c4ccccc4Sc4ccccc43)o2)c1,-24.8%
6,CC(=O)c1c(C)nc(-c2ccc3c(c2)OCO3)n1O,-5.4%
7,COC(=O)CCC(=O)Nc1sc2c(c1C#N)CCCC2,-6.7%
8,O=C(CSc1nc(O)cc(=O)n1-c1ccccc1)NCc1ccccc1,-1%
9,CCOc1ccc(C(=O)N2CCN=C2SC)cc1OCC,-3.5%
10,CC1(C)Cc2c(c(N3CCOCC3)nc3sc(C(=O)N4CCCCC4)c(N)c23)CO1,-5.9%
11,CC1Cc2ccccc2N1C(=O)CN1C(=O)NC(C)(c2ccc3c(c2)OCCO3)C1=O (stereo not given),1.8%
12,COc1cccc(C2CC(c3ccc(C)cc3)Nc3nc(N)nn32)c1 (stereo not given),1.4%
13,COCCNC(=O)C(c1ccc(C)o1)N(C(=O)c1snc(C(N)=O)c1N)c1cccc(C)c1 (stereo not given),-12.1%
14,Cn1c(-c2ccc3c(c2)OCO3)cnc1NCc1cccc(Cl)c1,63.6% (active)
15,CCOC(=O)c1sc(Nc2nc3c(OC)cccc3s2)nc1C,79.9% (active)
16,Cc1ccc(Cl)cc1NC(=O)CC(O)(C(F)(F)F)C(F)(F)F,57.3% (active)
17,NS(=O)(=O)c1ccc(NC=C2C(=O)OC3(CCCCC3)OC2=O)cc1,8.5%
18,COC(=O)c1ccc(C(=S)N2CCOCC2)cc1,-0.4%
19,CCN(CC)c1nc(-c2cccc(OC)c2O)nc2ccccc12,-8.4%
20,CCOc1ccccc1CN(Cc1ccco1)S(=O)(=O)c1ccc(-n2cnnn2)c(OC)c1,53.2% (active)
21,COC(=O)Cn1cnc2c(C#N)c3n(c2c1=O)CCCCC3,-14.2%
22,CCOC(=O)C1C(c2cccc(Cl)c2Cl)NC(=O)NC1(O)C(F)(F)F (stereo not given),10.1%
23,CC(=O)Nc1ccc(C(=O)CSc2nnc(Cn3nnc4ccccc43)n2C)cc1,3.6%
24,COc1cccc2c1C(=O)c1c(O)c3c(c(O)c1C2=O)C[C@@](O)(C(=O)CO)C[C@@H]3O[C@H]1C[C@H](N)[C@H](O)[C@H](C)O1,98.7% (active)
25,CCOC(=O)C1CCCN(S(=O)(=O)Cc2ccccc2)C1 (stereo not given),-14.4%

row,SMILES,cytotoxicity
1,Cc1csc(NC(=O)c2sc3nc(-c4cccs4)ccc3c2N)n1,72.2% (active)
2,O=C(Nc1nnc(-c2cccs2)o1)c1cccc(F)c1,21.9%
3,Cc1ccccc1NS(=O)(=O)c1ccc2[nH]cc(C(=O)NCCCN3CCOCC3)c(=O)c2c1,3.9%
4,O=S(=O)(c1cccc2cccnc12)n1cnc2ccccc21,6.3%
5,Cc1[nH]n2c(=O)cc(C(C)C)nc2c1-c1ccccc1,28.7%
6,CN=C(Nc1cc(C)nn1CCC#N)c1ccccc1F,4.4%
7,NC(=O)c1cc2ccc(O)cc2oc1=NCc1ccccc1,4.1%
8,[O-][n+]1onc2c1CCc1nnc(-c3ccccc3)cc1-2,8.2%
9,COc1ccc2oc(-c3ccccc3)c(C(N)=O)c2c1,-8.2%
10,CCOC(=O)c1c(N)sc2c(O)c(Br)ccc12,13.7%
11,Nc1cc(N)nc(SCCOc2ccccc2F)n1,-15.6%
12,Nc1ncnc2c1ncn2[C@@H]1O[C@H](CO)[C@@H](O)[C@H]1O,-17.3%
13,Cc1ccc(NC(=O)c2cnn(-c3ccccc3)c2NC(=O)c2ccco2)cc1C,-1.9%
14,N=c1n(CCN2CCOCC2)c2ccccc2n1CC(O)COc1ccccc1 (stereo not given),-9.7%
15,CCc1[nH]nc2c1C(c1cccnc1)C(C#N)=C(N)O2 (stereo not given),5.8%
16,COC(=O)C1(CCSC)NC(c2ccccc2OC)C2C(=O)N(C)C(=O)C21 (stereo not given),8%
17,O=C(Nc1ccc2c(c1)OCO2)C(c1ccc(Cl)cc1)N1CCC2(CC1)OCCO2 (stereo not given),5.8%
18,CN1CC2(Cc3c1ccc1ccccc31)C(=O)OC(C)(C)OC2=O,64.4% (active)
19,COc1ccccc1NC(=O)CN1CCN(CC(=O)Nc2ccc(F)cc2)CC1,11.3%
20,CSCSC1=C(C#N)C(c2ccccc2Cl)C(C(C)=O)=C(C)N1 (stereo not given),23.4%
21,COc1ccccc1C1C=C(c2ccc(C)cc2)Nc2nnnn21 (stereo not given),-8.9%
22,COc1ccc(Br)cc1C(=O)Nc1ccc(O)cc1,-14.3%
23,Cc1cc(-c2[nH]nc3c2C(c2ccsc2)C(C#N)=C(N)O3)c(C)s1 (stereo not given),-9.2%
24,O=C(Cn1nnc(-c2cc(Cl)ccc2-n2cnnn2)n1)N1CCCc2ccccc21,-0.5%
25,Cc1ccc(CNC(=O)CCS(=O)(=O)c2ccc(Br)s2)o1,-4.2%
